Potency data for 33 molecules are collected here from PubChem BioAssay AID624047 (National Center for Advancing Translational Sciences (NCATS), 2012).

Each structure is given as a SMILES string. The source made the active and inactive calls. Calls follow the shape of the dose curve; as a rule, active = well fitted inhibition curve with a large enough effect; inactive = flat fitted curve, though single readings scatter.

The target in this assay is Dual specificity protein kinase CLK1 (Homo sapiens) (UniProt P49759). Kind of assay: Reaction Biology data for inhibitors of CLK1: Probe SAR. To be noted: Reaction Biology CLK1 kinase assay, 10 uM ATP; series mostly up to 10 µM. The source says: Alternative splicing of pre-mRNAs plays a major role in the regulation of eukaryotic gene expression. Alternative splicing is now thought to be one of the primary reasons for the complexity of higher organisms leading to an average of three protein isoforms per gene. Aberrant splicing can lead to a number of diseases and is known to play a role in rare genetic diseases such as progeria syndrome. Hutchinson-Gilford Progeria Syndrome (HGPS) is a pediatric premature aging disease caused by a spontaneous mutation in the lamin A/C (LMNA) gene due to a single point mutation in the lamin A gene effecting 1 in 4 million people. To identify both specific splicing modulators of the lamin A gene as well as general splicing modulators, a cell-based HTS assay was developed using a minigene reporter system (AIDs, 1459 & 1487). […] This AID summarizes the characterization of lead compounds in Clk1. NIH Molecular Libraries Probe Production Centers Network [MLPCN] NIH Chemical Genomics Center [NCGC] MLPCN Grant: MH084827 Assay Submitter (PI): Tom Misteli
Sequence of Dual specificity protein kinase CLK1 (Homo sapiens) (P49759 whole entry, looked up, canonical isoform): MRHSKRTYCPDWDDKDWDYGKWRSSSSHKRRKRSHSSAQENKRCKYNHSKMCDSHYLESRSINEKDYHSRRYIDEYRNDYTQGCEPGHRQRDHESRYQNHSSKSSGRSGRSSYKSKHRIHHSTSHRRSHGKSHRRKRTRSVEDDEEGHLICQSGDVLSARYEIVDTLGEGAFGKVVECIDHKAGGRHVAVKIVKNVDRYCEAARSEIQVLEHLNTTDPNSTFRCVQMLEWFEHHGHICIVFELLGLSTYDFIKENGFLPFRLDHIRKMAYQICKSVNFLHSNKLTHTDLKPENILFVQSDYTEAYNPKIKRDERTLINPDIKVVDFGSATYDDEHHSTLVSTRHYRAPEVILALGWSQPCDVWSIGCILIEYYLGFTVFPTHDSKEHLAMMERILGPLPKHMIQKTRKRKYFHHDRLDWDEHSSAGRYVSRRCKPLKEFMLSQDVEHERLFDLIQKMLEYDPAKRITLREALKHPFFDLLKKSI
Compound IC50s were determined at Reaction Biology (http://www.reactionbiology.com) with ten concentration points starting at 10 uM in the assay using a 3-fold dilution series. The control compound staurosporine was also tested in the 10-dose IC50 mode with the same 3-fold serial dilution, again starting at 10 uM. All kinase reactions were performed using 10 uM ATP in the assay. 100% activity was taken from kinase reactions with DMSO alone (the vehicle used for compound stock solutions).
Take `FC(F)(F)c1cc(Br)cc(Nc2nccc(-c3ccc4c(c3)OCO4)n2)c1`: the Potency is 102 nM (active).

As for `Clc1cc(Cl)cc(CNc2nccc(-c3ccc4c(c3)OCO4)n2)c1`, the Potency is 1.9 nM (active).

For `Clc1ccc(CNc2nccc(-c3ccc4c(c3)OCO4)n2)cc1Cl`, the Potency is 8.3 nM (active).

Regarding `Cc1nc(CN(C)c2ncnc3ccc(-c4ccc5[nH]ncc5c4)cc23)cs1`, the Potency is 47.5 nM (active).

In the case of `Clc1ccc(Nc2nccc(-c3ccc4c(c3)OCO4)n2)cc1`, the Potency is 1260 nM (active).

`Brc1cc(Br)cc(CNc2nccc(-c3ccc4c(c3)OCO4)n2)c1`: the Potency was 13 nM (active).

Consider `c1cncc(CNc2nccc(-c3ccc4[nH]ncc4c3)n2)c1`, for which the Potency was 72.8 nM (active).

Take `COc1ccc(-c2ccnc(NCc3ccc(Cl)c(Cl)c3)n2)cc1OC`: the Potency entry was “inactive”.

As for `Clc1cc(Cl)cc(CNc2ncncc2-c2ccc3c(c2)OCO3)c1`, the Potency is 68.4 nM (active).

In the case of `COc1ccc(-c2ccnc(NCc3ccc(Cl)cc3)n2)cc1`, the Potency was 277 nM (active).

For `Clc1ccc(CNc2nccc(-c3ccc4cn[nH]c4c3)n2)cc1Cl`, the Potency was 183 nM (active).

Turning to `c1cncc(CNc2ccnc(-c3ccc4[nH]ncc4c3)n2)c1`, the Potency is 964 nM (active).

As for `Clc1ccc(CNc2nccc(-c3ccc4[nH]ncc4c3)n2)cc1Cl`, the Potency is 41.5 nM (active).

In the case of `c1cc(-c2ccc3c(c2)OCO3)nc(Nc2ccc3c(c2)OCO3)n1`, the Potency was 180 nM (active).

`c1cncc(CNc2ccnc(-c3ccc4cn[nH]c4c3)n2)c1`: the Potency was 1600 nM (active).

Take `COc1cccc(-c2ccnc(NCc3ccc(Cl)cc3)n2)c1`: the Potency result is “inactive”.

`Cc1nc(CNc2ncnc3ccc(-c4ccc5c(c4)OCO5)cc23)cs1`: the Potency is 30.4 nM (active).

For the molecule `Brc1ccc(CNc2nccc(-c3ccc4c(c3)OCO4)n2)cc1Br`, the Potency is 24.1 nM (active).

With `Clc1ccc(CNc2ncncc2-c2ccc3c(c2)OCO3)cc1Cl`, the Potency is 626 nM (active).

For `FC(F)(F)c1cccc(Nc2nccc(-c3ccc4c(c3)OCO4)n2)c1`, the Potency was 33.6 nM (active).

With `Clc1ccc(CNc2ncncc2-c2ccc3c(c2)OCO3)cc1`, the Potency was 2370 nM (active).

`c1cncc(CNc2nccc(-c3ccc4c(c3)OCO4)n2)c1`: the Potency is 11.3 nM (active).

As to `O=[N+]([O-])c1cc(Nc2nccc(-c3ccc4c(c3)OCO4)n2)cc(C(F)(F)F)c1`, the Potency was 32.3 nM (active).

As for `Clc1ccc(CNc2nccc(-c3ccc4c(c3)OCCO4)n2)cc1Cl`, the Potency is 15.8 nM (active).

`c1nc(NCC2CCCO2)c2cc(-c3ccc4c(c3)OCO4)ccc2n1` (stereo not drawn): the Potency was 52.8 nM (active).

Regarding `COc1ccc(-c2ccnc(NCc3ccc(Cl)c(Cl)c3)n2)cc1`, the Potency was 76.5 nM (active).

Regarding `Cc1nc(CN(C)c2ncnc3ccc(-c4ccc5c(c4)OCO5)cc23)cs1`, the Potency is 9.3 nM (active).

On to `COc1cccc(-c2ccnc(NCc3ccc(Cl)c(Cl)c3)n2)c1`, for which the Potency was 5460 nM (active).

In the case of `Cc1c(-c2ccnc(NCc3ccc(Cl)cc3)n2)sc(=O)n1C`, the Potency is 74.8 nM (active).

Take `Clc1ccc(CNc2ccnc(-c3ccc4[nH]ncc4c3)n2)cc1Cl`: the Potency is 1780 nM (active).

For `Cc1c(-c2ccnc(NCc3cccnc3)n2)sc(=O)n1C`, the Potency was 44.9 nM (active).

As to `c1cncc(CNc2ncncc2-c2ccc3c(c2)OCO3)c1`, the Potency is 4800 nM (active).

For `Clc1ccc(CNc2ccnc(-c3ccc4c(c3)OCO4)n2)cc1Cl`, the Potency result is “inactive”.
